The campaign covered roughly 360,000 compounds. About 3,700 (1%) were called active. No stated cut-off is given here; in the data, active means activation above about 30%; inactive means the rest. Shown is part of a subset that was picked to be rich in actives.

Sequence of D(1A) dopamine receptor (Homo sapiens) (P21728 whole entry, looked up): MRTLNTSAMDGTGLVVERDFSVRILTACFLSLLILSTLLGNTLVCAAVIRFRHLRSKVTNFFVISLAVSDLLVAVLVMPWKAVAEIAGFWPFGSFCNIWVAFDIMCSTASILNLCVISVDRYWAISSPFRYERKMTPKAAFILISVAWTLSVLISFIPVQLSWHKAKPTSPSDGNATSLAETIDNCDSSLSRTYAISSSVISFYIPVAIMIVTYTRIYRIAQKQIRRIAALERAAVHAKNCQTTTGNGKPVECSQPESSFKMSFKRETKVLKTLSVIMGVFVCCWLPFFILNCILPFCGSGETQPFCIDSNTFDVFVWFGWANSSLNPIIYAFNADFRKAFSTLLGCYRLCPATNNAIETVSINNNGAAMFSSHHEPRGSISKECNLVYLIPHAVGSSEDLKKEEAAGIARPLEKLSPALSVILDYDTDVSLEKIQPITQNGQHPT

In the assay the target is D(1A) dopamine receptor (Homo sapiens) (UniProt P21728). Kind of assay: Allosteric Agonists of the Human D1 Dopamine Receptor: qHTS. Further: 0% is about no effect. As to conditions: HEK293 T-REx D1 cells, calcium flux, agonist mode; at 2 µM; hits give high values. The text has this:
NIH Chemical Genomics Center [NCGC] NIH Molecular Libraries Probe Centers Network [MLPCN] MLPCN Grant: NS064831-01 Assay Submitter (PI): David Sibley Dopamine receptors (DARs) are involved in the etiology and/or therapy of a number of neuropsychiatric and endocrine disorders. For instance, all receptor-based antiparkinsonian drugs work via stimulating the D1 DAR subtype whereas all FDA-approved antipsychotic agents are antagonists of this receptor. […] There are three different types of allosteric modulators that we are seeking, two of which will stimulate or augment receptor signaling, allosteric agonists and potentiators, while the third, allosteric antagonists, will attenuate receptor signaling. The present primary screening assay measures compound agonism by tracking calcium flux in a […], inducible Hek293 Trex D1 cell line.
Freshly passaged cells are plated in 1536 well black, clear bottom plates at a density of 4000 cells/well in 3 ul of complete media containing 1x tetracycline inducer. After an overnight incubation at […] in 5% CO2, cells are loaded with 2 ul of the no wash Calcium Assay Kit (ABD Bioquest) and incubated at room temperature for 30 to 90 minutes. Agonist read: A 10 cycle (1 second/cycle) baseline measurement is taken and then the FDSS online 1536 pintool delivers 23 nl of compound library (as well as dopamine controls) to the plate. The plate is measured for kinetically at 1 cycle/sec for 180 seconds and is considered to be the agonist portion of the assay (eg, compounds which activate a positive calcium response during this portion are flagged as potential agonists). Following the 180 second read, 1 ul of either an EC20 (positive modulation assay) or EC80 (negative modulation assay) is delivered by an onboard pipette head. Measurements are taken kinetically for an additional 180 seconds.
A general note: Quantitative high-throughput screening tests each substance at several concentrations.
Consider `O=C1C2(Cl)C3(Cl)C4(Cl)C(Cl)(Cl)C5(Cl)C3(Cl)C1(Cl)C5(Cl)C24Cl` (stereo not given), for which the activation was 99.6% (active).
With `COc1ccc(C(=O)C2CN(C)CC2C(=O)c2ccc(OC)cc2)cc1` (stereo not given), the activation was 4.65% (inactive).
The result for `Cc1cccc(Cn2cccc(C(=O)Nc3ccc4c(c3)OCCO4)c2=O)c1` reads 5.25% (inactive); that for `O=C(c1cc2nc(-c3ccccc3)cc(-c3ccccc3)n2n1)N1CCC2(CC1)OCCO2`, 1.75% (inactive).
For `CC(=O)c1c(O)n(C2CCCCCC2)c(=O)[nH]c1=O`, the activation is 2.24% (inactive).
The result for `CCN(CC)c1ccc([N+](=O)[O-])c2cccnc12` reads 6.86% (inactive); that for `CC(C)c1ccc(O)c(CN2CCN(c3ccccc3)CC2)c1`, 93% (active); that for `CCCCC(=O)N/N=C/c1c(O)n(-c2ccccc2)c(=O)[nH]c1=O`, -0.172% (inactive).
Consider `CCCCC(=O)N/N=C/c1c(O)n(CC)c(=S)n(CC)c1=O`, for which the activation is 71.8% (active).
Take `Oc1cc2c(cc1CN1CCN(c3ccccc3)CC1)OCO2`: the activation was 2.23% (inactive).
The value for `NCC(O)c1ccc(O)cc1` (stereo not given) was 0.942% (inactive); that for `CCCCCCCCCCCCn1ccc(=N)cc1` was 52.6% (active); that for `CCN1CCN(Cc2cc(OC)c3c(c2)OCO3)CC1` was 3.83% (inactive).
The value for `Cc1ccc(-n2c(/C=C/c3cccc(C(F)(F)F)c3)nc3ccccc3c2=O)cc1` was -0.792% (inactive); that for `CC(Cc1ccccc1)NCCC(c1ccccc1)c1ccccc1` (stereo not given) was 19.9% (inactive); that for `COc1ccc(-c2nn(CCC#N)cc2C(=O)O)cc1` was 2.02% (inactive).
In the case of `NC(=O)Nc1cccc(C(F)(F)F)c1`, the activation was 1.22% (inactive).
The result for `CCCCC(=O)N/N=C/c1c(O)n(CCC2=CCCCC2)c(=O)[nH]c1=O` reads 2.44% (inactive); that for `CN(C)c1nc(N(C)C)nc(N(C#N)CCCl)n1`, 1.85% (inactive); that for `COc1ccccc1N1CCN(C(CNC(=O)Oc2ccccc2)c2cccnc2)CC1` (stereo not given), 0.177% (inactive).
The value for `COc1ccc(CNCCc2ccc3c(c2)OCO3)c(OC)c1OC` was 11.4% (inactive); that for `COc1ccc(Br)cc1CNCCc1cccc(Cl)c1` was 34.4% (active); that for `CCN1C(=O)C(=Cc2c(C)n(CC(=O)NCC3CCCO3)c3ccccc23)C(=O)N(CC)C1=S` (stereo not given) was 8.52% (inactive).
For `COC(=O)N1C(c2ccccc2)C1c1ccccc1` (stereo not given), the activation is 6.43% (inactive).
On to `COc1ccc(CN2CCN(c3ccccc3F)CC2)c(OC)c1`, for which the activation was 4.33% (inactive).
The value for `Cc1cc2ccccn2c1C(C[N+](=O)[O-])c1c(F)cccc1Cl` (stereo not given) was 0.11% (inactive); that for `COC(=O)C(c1ccccc1)N1CCCCCC1` (stereo not given) was 40% (active); that for `COc1ccc(CNCCc2c[nH]c3ccccc23)cc1OC` was 12.6% (inactive).
The value for `COc1ccc(N=Cc2c(O)n(C)c(=O)[nH]c2=O)cc1` was 2.19% (inactive).
The result for `Cc1ccc(NC(=O)N(Cc2ccc3c(c2)OCO3)C2CCN(Cc3ccccc3)CC2)cc1F` reads 9.83% (inactive).

For the origin of these results see PubChem BioAssay AID504660 (National Center for Advancing Translational Sciences (NCATS), 2011).
